Reference: PubChem BioAssay AID2810 (NMMLSC, 2010)
Screen size: about 1,200 compounds; about 65 (5%) were called active. The sample holds actives, similar compounds and a random draw of the others, so the mix is not that of the screen.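 The calls were made as follows: active = at either tested dose, response and 90th-percentile vesicle-stain brightness of CD8 cells under set limits and under 9% cells vesicle-bound; inactive = the rest.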

Experiment: modulators of CD8 T cell-vesicle binding, confirmation, cherry-picked primary hits, two concentrations (AID 2810);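 also: lower values mean blocking of vesicle binding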;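 as to percent response (vesicle binding): ratio of mean FL2 vesicle stain of CD8+ cells to that row's control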
Details: 2C CD8+ T cell-vesicle binding, flow cytometry; for double positive events: CD8+/vesicle+ events
[1] = at 15.4 µM, stronger effect = lower value

SMILES: COc1ccc([N+](=O)[O-])cc1NC(=O)C(C)Sc1nc(-c2ccccc2)cs1 (stereo unspecified)
- double positive events (at 7.7 µM): 11.7%
- double positive events [1]: 22.6%
- percent response (vesicle binding) [1]: 114% (inactive)
- percent response (vesicle binding) (response, at 7.7 µM): 121%

SMILES: COc1ccc(N(CC(=O)O)S(C)(=O)=O)cc1OC
- double positive events (at 7.7 µM): 24.1%
- double positive events [1]: 30.5%
- percent response (vesicle binding) [1]: 229% (inactive)
- percent response (vesicle binding) (response, at 7.7 µM): 691%

SMILES: COc1ccc(OC)c(NC(=O)c2ccccc2SC)c1
- double positive events (at 7.7 µM): 56.3%
- double positive events [1]: 35.3%
- percent response (vesicle binding) [1]: 242% (inactive)

SMILES: O=C(c1ccccc1Cl)N1CCCC(c2nc3c(nnn3Cc3ccccc3)c(=O)[nH]2)C1 (stereo unspecified)
- double positive events (at 7.7 µM): 9.2%
- double positive events [1]: 17.6%
- percent response (vesicle binding) [1]: 132% (inactive)
- percent response (vesicle binding) (response, at 7.7 µM): 181%

SMILES: COc1ccc(/C=C2\SC(N3CCc4ccccc4C3)=NC2=O)cc1OC
- double positive events (at 7.7 µM): 22.6%
- double positive events [1]: 2.9%
- percent response (vesicle binding) [1]: 42% (active)
- percent response (vesicle binding) (response, at 7.7 µM): 201%

SMILES: C=CCN1C(=O)c2ccc(C(=O)N3CCN(S(=O)(=O)c4cccc(Cl)c4)CC3)cc2C1=O
- double positive events (at 7.7 µM): 12.4%
- double positive events [1]: 26.8%
- percent response (vesicle binding) [1]: 118% (inactive)
- percent response (vesicle binding) (response, at 7.7 µM): 125%

SMILES: Cc1ccc(/C=N/Nc2ccc(F)cc2F)s1
- double positive events (at 7.7 µM): 17.7%
- double positive events [1]: 29.3%
- percent response (vesicle binding) [1]: 280% (inactive)
- percent response (vesicle binding) (response, at 7.7 µM): 159%

SMILES: Cc1cccc(OCC(=O)NC(Cc2ccccc2)C(=O)O)c1 (stereo unspecified)
- double positive events (at 7.7 µM): 7.7%
- double positive events [1]: 11.5%
- percent response (vesicle binding) [1]: 295% (inactive)
- percent response (vesicle binding) (response, at 7.7 µM): 136%

SMILES: CC(C)[C@H]1C(=O)Nc2ccccc2N1C(=O)N[C@@H](Cc1ccccc1)C(=O)N[C@@H](Cc1ccccc1)C(=O)O
- double positive events (at 7.7 µM): 36.3%
- double positive events [1]: 8.9%
- percent response (vesicle binding) [1]: 55.5% (active)
- percent response (vesicle binding) (response, at 7.7 µM): 394%

SMILES: CCOc1ccccc1NC(=O)C(OC(=O)c1ccccc1O)c1ccccc1 (stereo unspecified)
- double positive events (at 7.7 µM): 6.9%
- double positive events [1]: 21.5%
- percent response (vesicle binding) [1]: 190% (inactive)
- percent response (vesicle binding) (response, at 7.7 µM): 189%

SMILES: O=C(Nc1nc2ccccc2[nH]1)c1ccccc1[N+](=O)[O-]
- double positive events (at 7.7 µM): 21%
- double positive events [1]: 27.8%
- percent response (vesicle binding) [1]: 316% (inactive)
- percent response (vesicle binding) (response, at 7.7 µM): 383%

SMILES: CCN(CC)CCNC(=O)CCCNC(=O)Cn1cnc2sc(C)c(C)c2c1=O
- double positive events (at 7.7 µM): 39.3%
- double positive events [1]: 4.7%
- percent response (vesicle binding) [1]: 131% (inactive)
- percent response (vesicle binding) (response, at 7.7 µM): 375%

SMILES: CN(C(=O)COC(=O)c1cccc(NS(=O)(=O)c2ccc(F)c(F)c2)c1)C1CCS(=O)(=O)C1 (stereo unspecified)
- double positive events (at 7.7 µM): 21.6%
- double positive events [1]: 29.3%
- percent response (vesicle binding) [1]: 264% (inactive)
- percent response (vesicle binding) (response, at 7.7 µM): 393%

SMILES: CN1CCN(c2oc(-c3ccc([N+](=O)[O-])cc3)nc2C#N)CC1
- double positive events (at 7.7 µM): 8.5%
- double positive events [1]: 9.4%
- percent response (vesicle binding) [1]: 143% (inactive)
- percent response (vesicle binding) (response, at 7.7 µM): 149%

SMILES: CCOCC(=O)Nc1ccc(S(=O)(=O)N2CCC(c3nc4ccccc4[nH]3)CC2)cc1
- double positive events (at 7.7 µM): 7.3%
- double positive events [1]: 21.4%
- percent response (vesicle binding) [1]: 156% (inactive)
- percent response (vesicle binding) (response, at 7.7 µM): 124%

SMILES: CC(C)c1ccc(NC(=O)NCc2cccnc2)cc1
- double positive events (at 7.7 µM): 12%
- double positive events [1]: 22.3%
- percent response (vesicle binding) [1]: 281% (inactive)
- percent response (vesicle binding) (response, at 7.7 µM): 415%

SMILES: CCOc1ccc(CCNC(=O)CCS(=O)(=O)c2ccc(C)cc2)cc1OCC
- double positive events (at 7.7 µM): 12.8%
- double positive events [1]: 11.7%
- percent response (vesicle binding) [1]: 215% (inactive)
- percent response (vesicle binding) (response, at 7.7 µM): 177%

SMILES: CCOC(=O)C(c1ccccc1)N1CCN(c2ccc(OC)cc2)CC1 (stereo unspecified)
- double positive events (at 7.7 µM): 13.2%
- double positive events [1]: 29.9%
- percent response (vesicle binding) [1]: 388% (inactive)
- percent response (vesicle binding) (response, at 7.7 µM): 255%

SMILES: Cc1ccc(C(=O)Nc2cccc(-c3cn4ccccc4n3)c2)cc1
- double positive events (at 7.7 µM): 7.7%
- double positive events [1]: 10.4%
- percent response (vesicle binding) [1]: 300% (inactive)
- percent response (vesicle binding) (response, at 7.7 µM): 439%

SMILES: CCC(C(=O)Nc1ccccc1)c1ccccc1 (stereo unspecified)
- double positive events (at 7.7 µM): 6.9%
- double positive events [1]: 21.7%
- percent response (vesicle binding) [1]: 199% (active)
- percent response (vesicle binding) (response, at 7.7 µM): 59.2%

SMILES: COc1ccc(NC(=O)Cc2ccc(C)c(C)c2)cc1S(=O)(=O)N1CCCCC1
- double positive events (at 7.7 µM): 37.7%
- double positive events [1]: 10.7%
- percent response (vesicle binding) [1]: 257% (inactive)
- percent response (vesicle binding) (response, at 7.7 µM): 649%

SMILES: Cc1noc(C)c1C(=O)OC(C)C(=O)N1CCc2ccccc21 (stereo unspecified)
- double positive events (at 7.7 µM): 28.5%
- double positive events [1]: 4.4%
- percent response (vesicle binding) [1]: 134% (inactive)
- percent response (vesicle binding) (response, at 7.7 µM): 293%

SMILES: COc1ccc(/C(O)=C2/C(=O)C(=O)N(Cc3cccnc3)C2c2ccco2)cc1OC (stereo unspecified)
- double positive events (at 7.7 µM): 23.3%
- double positive events [1]: 0.8%
- percent response (vesicle binding) [1]: 27% (active)
- percent response (vesicle binding) (response, at 7.7 µM): 360%

SMILES: COc1cccc(-c2ccc(NC(=O)C3CCCN(Cc4cc(C)[nH]n4)C3)cc2)c1 (stereo unspecified)
- double positive events (at 7.7 µM): 11.6%
- double positive events [1]: 32.2%
- percent response (vesicle binding) [1]: 350% (inactive)
- percent response (vesicle binding) (response, at 7.7 µM): 192%

SMILES: C=CCN(c1ccc(Br)cc1C(=O)OC)S(C)(=O)=O
- double positive events (at 7.7 µM): 29.1%
- double positive events [1]: 2.3%
- percent response (vesicle binding) [1]: 35.1% (active)
- percent response (vesicle binding) (response, at 7.7 µM): 465%

SMILES: COc1ccccc1CNC(=O)COc1ccc(C)cc1
- double positive events (at 7.7 µM): 13.1%
- double positive events [1]: 5.2%
- percent response (vesicle binding) [1]: 56.4% (active)
- percent response (vesicle binding) (response, at 7.7 µM): 222%

SMILES: COc1ccc([C@H]2CC(=O)C=C(c3cccc(Cl)c3)C2)cc1
- double positive events (at 7.7 µM): 37.2%
- double positive events [1]: 4.7%
- percent response (vesicle binding) [1]: 129% (inactive)
- percent response (vesicle binding) (response, at 7.7 µM): 315%

SMILES: CCCCN(C(=O)COC(=O)c1ccc(C=O)cc1)c1c(N)n(CCC)c(=O)[nH]c1=O
- double positive events (at 7.7 µM): 9.2%
- double positive events [1]: 13.1%
- percent response (vesicle binding) [1]: 406% (inactive)
- percent response (vesicle binding) (response, at 7.7 µM): 335%

SMILES: CCn1c(=O)cc(SCC(=O)N2CCN(c3ccccc3F)CC2)c2ccccc21
- double positive events (at 7.7 µM): 17%
- double positive events [1]: 19.6%
- percent response (vesicle binding) [1]: 78.7% (inactive)
- percent response (vesicle binding) (response, at 7.7 µM): 247%

SMILES: CCc1ccc(OCc2cnc(Cl)s2)cc1
- double positive events (at 7.7 µM): 11.6%
- double positive events [1]: 16.5%
- percent response (vesicle binding) [1]: 277% (inactive)
- percent response (vesicle binding) (response, at 7.7 µM): 421%

SMILES: CN(C)S(=O)(=O)c1ccc(NC(=O)c2ccc([N+](=O)[O-])cc2)cc1
- double positive events (at 7.7 µM): 25.4%
- double positive events [1]: 22.8%
- percent response (vesicle binding) [1]: 217% (inactive)
- percent response (vesicle binding) (response, at 7.7 µM): 312%

SMILES: COCCCN1CCc2[nH]c(=S)[nH]c(=O)c2C1
- double positive events (at 7.7 µM): 27.3%
- double positive events [1]: 2%
- percent response (vesicle binding) [1]: 16.7% (active)
- percent response (vesicle binding) (response, at 7.7 µM): 272%

SMILES: COc1ccc(Br)cc1CN(C)C(=O)c1ccc2c(c1)NC(=O)C(C)S2 (stereo unspecified)
- double positive events (at 7.7 µM): 38.9%
- double positive events [1]: 17.5%
- percent response (vesicle binding) [1]: 221% (inactive)
- percent response (vesicle binding) (response, at 7.7 µM): 368%
